Methyltransferases: Primary Screen for Target Class Profiling of Small Molecule Inhibitors of Methyltransferases; purified enzyme, MTase-Glo SAH luminescence; hits give low values; 3.9% of 25,000 active; calls only at 40 µM; call rule not given here
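Each enzyme was reacted with SAM and its substrate, with compounds tested once at 40 uM; SAH formed was read by MTase-Glo luminescence.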
Numbers without * were called inactive; i = inactive; + = active, no number; ! = not active in a repeat. Shown is part of a subset that was picked to be rich in hits. On the % scale 0 is the no-effect control and ±100 the full control effect.

SMILES	Methyltransferases
COc1ccccc1CNC(=O)C1(C)Cn2c(cc3ccccc32)C(=O)N1CCc1ccc(SC)cc1 (configuration not stated)	i
CC1CCCCC1NC(=O)C1(C)Cn2c(cc3occc32)C(=O)N1Cc1cccc(Cl)c1 (configuration not stated)	i
Cc1nc(CCNc2cc(C3CC(O)C3)nc(N)n2)nc2c1CCC2 (configuration not stated)	i
O=C([C@@H]1CCCN(c2ccc3[nH]c(C4(n5cc(Cl)cn5)CC4)nc3n2)C1)N1CCCC1	+
O=C(CCc1nnc2n(Cc3ccc(F)cc3)c(=O)c3ccccc3n12)NCc1ccc(F)cc1	i
CC12CCC3C1C(c1c(cc(O)c(C(=O)c4ccccc4)c1O)O2)C3(C)C (configuration not stated)	+
COc1ccc(C(=O)N2CC[C@H]3NC(=O)N(c4ccc(Oc5ccccc5)cc4)C(=O)[C@H]32)cc1	i
CN(C)C/C=C/C(=O)Nc1cc2c(Nc3ccc(F)c(Cl)c3)ncnc2cc1O[C@H]1CCOC1	+
CN1C(=O)c2cc(C(=O)NCc3ccccc3)nn2CC1(C)C(=O)NC1CCCC1 (configuration not stated)	i
CCOc1ccc(N2C(=O)c3cc4ccc(OC)cc4n3CC2(C)C(=O)NC2CCCC2)cc1 (configuration not stated)	i
CC(C)NC(=O)NC1CC2(CCN(C(=O)Cc3ccc(O)cc3)CC2)c2ccccc21 (configuration not stated)	i
Cc1ccc2c(c1)C=Cc1cc(C)ccc1C2c1cn(Cc2ccc(C(=O)Nc3nn[nH]n3)o2)c(=O)[nH]c1=S	+
CC(C)Cn1c(=O)c2ccccc2n2c(CCC(=O)NC3CCCCC3)nnc12	i
O=C1c2cc3occc3n2CC(C(=O)NC2CCCCCC2)(c2ccccc2)N1Cc1ccc(F)cc1 (configuration not stated)	i
COC(=O)c1cc2n(n1)CC(C)(C(=O)NC1CCCCC1)N(c1cccc(F)c1)C2=O (configuration not stated)	i
CN(C)S(=O)(=O)c1ccc2c(c1)/C(=C/c1cc3c([nH]1)CCCC3)C(=O)N2	i
CC(CN1C(=O)c2cc3occc3n2CC1(C)C(=O)NC1CCCCCC1)c1ccccc1 (configuration not stated)	i
Cn1c(=O)n(C)c2cc(S(=O)(=O)Nc3ccc(Cl)cc3)ccc21	i
COc1cc(/C=C/C(=O)OC[C@H]2O[C@@H](OC3OC=C(C(=O)O)C4C(O)CC(C)(O)C34)[C@H](O)[C@@H](O)[C@@H]2O)cc(OC)c1O (some centres not stated)	+
CC1CCC2(C(=O)O)CCC3(C)C(=CCC4C5(C)CCC(O)C(C)(C(=O)O)C5CCC43C)C2C1(C)O (configuration not stated)	i
Cc1ccc(NC(=O)N2CCN(c3nc(N)nc4sc(-c5cccnc5)nc34)CC2)cc1	i
O=C(c1ccncc1)N1CCC(Cc2noc(-c3ccccc3)n2)C1 (configuration not stated)	i
CN1C(=O)c2cc(C(=O)N3CCN(Cc4ccccc4)CC3)nn2CC1(C)C(=O)NCc1ccc(F)cc1 (configuration not stated)	i
CN1CCc2cc(NC(=O)Nc3cccnc3)ccc21	i
Cc1ccc(NC(=O)Cn2c(=O)oc3cc(S(=O)(=O)NCc4ccccc4)ccc32)cc1C	i
SMILES	Methyltransferases
CN(C)c1ccc(/C=C2\C(=O)Nc3ccccc32)cc1	+
CNC(=O)c1ccc2c(C(=Nc3cccc(CN(C)C)c3)c3ccccc3)c(O)[nH]c2c1	+
COCCNC(=O)C1c2ccccc2C(=O)N(Cc2ccco2)C12CCCCC2 (configuration not stated)	i
CNC(=O)[C@@H]1CN(C(=O)NCc2ccc(C)cc2)C[C@H]1c1nc(C)no1	i
CN1CCOc2c(C(=O)NCc3cnn(C)c3)cc(-c3ccc([S+](C)(=O)[O-])cc3)cc21	i
CC1(C(=O)NC2CCCCC2)Cn2nc(-c3cccs3)cc2C(=O)N1CCCc1ccccc1 (configuration not stated)	i
COC1CCN(CC2CCCCCN2)CC1 (configuration not stated)	i
COC(=O)c1cc2n(n1)CC(C)(C(=O)NC1CCCCCC1)N(Cc1cccc(OC)c1)C2=O (configuration not stated)	i
Cc1cc(CC(=O)N2C[C@@H](COCC3CC3)[C@H](c3ccncc3)C2)on1	i
CC1(O)CCC2C(C3C1CCC3(C)O)C2(C)C (configuration not stated)	i
COC(=O)C1=CO[C@@H](O[C@@H]2O[C@H](CO)[C@@H](O)[C@H](O)[C@H]2O)[C@@H]2[C@@H](C(=O)OC)[C@@H](O)C(O)[C@H]12 (some centres not stated)	i
COc1ccc(-c2nnc(-c3ccc(Cl)c(S(=O)(=O)N4CCC(C)CC4)c3)o2)cc1OC	i

High-throughput results as filed in PubChem.
